The results in this text go back to PubChem BioAssay.

A short description of experiment [1]: HepG2 liver cancer cell viability effects, profiling panel, resazurin fluorescence, 24 h, PK04 Diversity Set (AID 1172). The settings on record: higher = more signal.
Experiment [2] can be described thus: basal S. cerevisiae growth modulation, no modifier, primary screen, OD600, strain BY4716, 24 h, basal condition (AID 1173). The settings on record: OD600, 24 h, higher = more signal, called active from +8 up or from −8 down.
Experiment [3] can be described thus: MM1S myeloma cell viability, profiling panel, resazurin fluorescence, basal, 24 h, PK04 Diversity Set (AID 1174).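 Also: MM1S multiple myeloma cell line.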 The settings on record: higher = more signal, called active from +8 up or from −8 down.
For experiment [4], the target named is Dihydroorotate dehydrogenase (quinone), mitochondrial (Plasmodium falciparum (isolate 3D7)) (UniProt Q08210). Put plainly: PfDHODH enzyme inhibitors, primary screen, biochemical, C-terminal His tag, absorbance 600 nm (AID 1175).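 Also: recombinant parasite enzyme with a five histidine tag at its C terminus.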 The settings on record: DCIP absorbance 600 nm, higher = more signal, called active from +8 up or from −8 down.
Experiment [5] in a line: P. aeruginosa biofilm formation inhibitors, primary screen, strain PAO1, LB-PBS medium, absorbance 600 nm (AID 1176). The settings on record: P. aeruginosa PAO1 growth/biofilm, A600, 12 h; higher = more signal.
Experiment [6] is described as follows: S. cerevisiae RM11-1a growth modifiers, primary screen, strain RM11-1a, OD600, basal, 24 h (AID 1177).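 Also: cultures grown under basal conditions with no added stressor.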 The settings on record: OD600, 24 h, higher = more signal, called active from +8 up or from −8 down.
Experiment [7] can be described thus: E. coli acrAB mutant growth effects, primary screen, E. coli filamentation inducers, strain DRC39, OD650, 24 h (AID 1178).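 Also: growth measured as culture turbidity by optical density at 650 nm.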 The following applies: higher = more signal, called active from +8 up or from −8 down.
Experiment [8] is described as follows: E. coli acrAB mutant growth effects, primary screen, E. coli filamentation inducers, strain DRC39, OD650, 48 h (AID 1179).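 Also: screen aims at cell division blockers that make cells filament.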 The settings on record: E. coli DRC39 delta-acrAB growth, higher = more signal, called active from +8 up or from −8 down.
Experiment [9] in a line: RPMI8226 myeloma cell viability, profiling panel, resazurin fluorescence, basal, 24 h, PK04 Diversity Set (AID 1180).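 Also: RPMI8826 multiple myeloma cell line at 5000 cells per well.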 The following applies: higher = more signal. For orientation: Alamar Blue is a resazurin reagent that responds to reducing activity.
Experiment [10] concerns the target E3 ubiquitin-protein ligase XIAP (Homo sapiens) (UniProt P98170). Put plainly: XIAP binders, primary screen, biophysical, small-molecule microarray, fluorescence 635 nm (AID 1181).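 Also: score merges 667 nm emission and signal to noise over triplicate slides.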 The settings on record: small-molecule microarray binding, higher = more signal.
For experiment [11], the system named is XIP peptide (Xip251-270) binding. Put plainly: small-molecule binders of XIP peptide, primary screen, biochemical, small-molecule microarray, fluorescence 635/667 nm, 0.1 µg/mL protein (AID 1182). The settings on record: fluorescent protein binding, 635 nm, higher = more signal, called active from +8 up or from −8 down.
The next experiment has as its system XIP peptide (Xip251-270). Put plainly: small-molecule binders of XIP peptide, primary screen, biochemical, small-molecule microarray, fluorescence 635/667 nm, 0.5 µg/mL protein (AID 1183). The following applies: small-molecule microarray binding, fluorescence 635 nm; higher = more signal.
Experiment [12] is described as follows: Plasmodium falciparum growth inhibition, primary screen, strain 3D7, DAPI fluorescence, 100 nL (AID 1184).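 Also: parasites grown inside human red blood cells in medium with human serum.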 The settings on record: P. falciparum 3D7 growth, 3 d, higher = more signal.
The target of experiment [13] is Homeobox protein Hox-A13 (Mus musculus) (UniProt Q62424). Put plainly: inhibitors of HoxA13-DNA binding, primary screen, biochemical, fluorescence polarization, labeled oligonucleotide (AID 1185). The following applies: 15 min, higher = more signal, called active from +8 up or from −8 down. Background: Fluorescence polarisation rises when a labelled molecule tumbles more slowly, as on binding a larger partner.

Experiment [14] can be described thus: inhibitors of hydroxyurea-induced Chk1 phosphorylation, primary screen, imaging, HeLa, phospho-Chk1 antibody, percent positive cells (AID 1186). The settings on record: hydroxyurea-induced phospho-Chk1 immunofluorescence imaging, higher = more signal.
Experiment [15] is described as follows: inhibitors of hydroxyurea-induced Chk1 phosphorylation, primary screen, imaging, HeLa, phospho-Chk1 nuclear intensity (AID 1187). The following applies: hydroxyurea-induced phospho-Chk1 immunofluorescence imaging, higher = more signal.

Calls of active or inactive are those of the source. Unless noted, no rule for the calls is given here.

Sequence of E3 ubiquitin-protein ligase XIAP (Homo sapiens) (P98170 whole entry, looked up): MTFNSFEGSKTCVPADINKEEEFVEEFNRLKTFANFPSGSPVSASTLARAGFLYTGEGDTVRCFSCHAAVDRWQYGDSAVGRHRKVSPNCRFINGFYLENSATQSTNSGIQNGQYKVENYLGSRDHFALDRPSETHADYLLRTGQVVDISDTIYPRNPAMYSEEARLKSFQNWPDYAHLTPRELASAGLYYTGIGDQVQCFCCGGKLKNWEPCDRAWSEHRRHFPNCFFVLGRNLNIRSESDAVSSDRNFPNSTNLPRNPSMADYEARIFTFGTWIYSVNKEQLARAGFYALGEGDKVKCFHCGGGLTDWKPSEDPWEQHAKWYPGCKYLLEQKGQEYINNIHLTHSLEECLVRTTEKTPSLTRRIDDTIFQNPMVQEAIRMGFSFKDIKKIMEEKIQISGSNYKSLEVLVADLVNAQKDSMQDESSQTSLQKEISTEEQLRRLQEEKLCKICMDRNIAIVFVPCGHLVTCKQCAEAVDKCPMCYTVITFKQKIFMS
Sequence of Dihydroorotate dehydrogenase (quinone), mitochondrial (Plasmodium falciparum (isolate 3D7)) (Q08210 whole entry, looked up): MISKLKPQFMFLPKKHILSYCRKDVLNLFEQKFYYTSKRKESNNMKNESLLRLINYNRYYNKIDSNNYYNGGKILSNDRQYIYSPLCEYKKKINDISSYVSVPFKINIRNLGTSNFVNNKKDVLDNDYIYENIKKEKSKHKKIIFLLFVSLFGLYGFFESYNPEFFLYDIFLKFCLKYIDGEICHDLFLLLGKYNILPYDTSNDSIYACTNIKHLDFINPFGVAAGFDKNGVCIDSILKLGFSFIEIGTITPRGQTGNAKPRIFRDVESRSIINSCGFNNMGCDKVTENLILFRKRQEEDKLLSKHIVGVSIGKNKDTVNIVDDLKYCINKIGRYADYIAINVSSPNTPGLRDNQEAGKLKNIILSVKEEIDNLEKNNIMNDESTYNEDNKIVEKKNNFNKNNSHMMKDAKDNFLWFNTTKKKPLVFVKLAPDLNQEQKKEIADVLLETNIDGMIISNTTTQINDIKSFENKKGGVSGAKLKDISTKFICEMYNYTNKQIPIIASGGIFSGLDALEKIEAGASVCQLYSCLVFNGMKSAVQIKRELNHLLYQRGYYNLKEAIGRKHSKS
Sequence of Homeobox protein Hox-A13 (Mus musculus) (Q62424 whole entry, looked up): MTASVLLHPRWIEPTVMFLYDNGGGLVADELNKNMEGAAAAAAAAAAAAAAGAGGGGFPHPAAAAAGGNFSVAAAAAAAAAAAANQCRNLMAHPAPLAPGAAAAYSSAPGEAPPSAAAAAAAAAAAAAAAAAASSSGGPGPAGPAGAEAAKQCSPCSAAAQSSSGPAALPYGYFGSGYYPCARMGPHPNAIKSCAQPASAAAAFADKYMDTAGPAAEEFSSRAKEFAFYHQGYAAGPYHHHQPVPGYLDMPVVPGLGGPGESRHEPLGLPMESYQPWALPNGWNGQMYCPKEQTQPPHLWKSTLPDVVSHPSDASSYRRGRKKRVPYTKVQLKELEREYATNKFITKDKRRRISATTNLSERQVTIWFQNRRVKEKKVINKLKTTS

On to `Cc1ccccc1C(O)C1C=CC2C(=O)N(Cc3ccccc3)C(=O)C2N1n1cnnc1` (centres undefined), for which the z-score in experiment [1] is 1.09; in experiment [2] it was 0.232 (inactive); in experiment [3] it was -0.562 (inactive); in experiment [5], 0.726 (inactive); in [6], -0.226 (inactive); in [7], -0.197 (inactive). Moreover, the z-score in [8] was 0.208 (inactive); in experiment [9], -0.408; in experiment [12], -0.318; in experiment [13] it was -3.23 (inactive); in experiment [14] it was 0.135 (inactive); in [15], -0.544 (inactive). Further, the composite z-score is -0.407 (inactive) in experiment [4], -0.184 in [10], 0.598 (inactive) in experiment [11] and 0.58 in the experiment on XIP peptide (Xip251-270).

In the case of `CCCN1C(=O)[C@@H]2Cc3c([nH]c4ccccc34)[C@@H](c3cccc(O)c3)N2C1=O`, the z-score is 0.944 in experiment [1]; 0.852 (inactive) in experiment [2]; 0.327 (inactive) in [3]; 0.764 (inactive) in [5]; 0.0696 (inactive) in experiment [6]; 0.19 (inactive) in [7]. Besides, the z-score in experiment [8] is 0.0246 (inactive); in experiment [9], 0.0074; in experiment [12], 1.39; in experiment [13], -0.802 (inactive); in experiment [14] it was -0.0463 (inactive); in experiment [15], -0.202 (inactive). Also, the composite z-score in [4] is -0.931 (inactive); in experiment [10], -0.313; in experiment [11], -0.227 (inactive); in the experiment with XIP peptide (Xip251-270) it was 0.181.

As for `C[N+](C)(C)CCCCCCNC(=O)[C@H]1C[C@H]2C(=O)N3CCC[C@H]3C(=O)N2[C@H]1c1cccc(OCCO)c1`, the z-score in [1] was 0.473; in experiment [2], -0.187 (inactive); in experiment [3], -0.41 (inactive); in [5], -0.13 (inactive); in [6] it was -0.637 (inactive); in experiment [7] it was 0.12 (inactive). For the same compound, the z-score is -0.271 (inactive) in experiment [8]; -0.767 in experiment [9]; 0.14 in experiment [12]; -3.94 (inactive) in experiment [13]; 0.372 (inactive) in [14]; 0.182 (inactive) in experiment [15]. For the same compound, the composite z-score was -0.788 (inactive) in experiment [4], 0.135 in experiment [10], 0.883 (inactive) in [11] and 0.713 in the experiment on XIP peptide (Xip251-270).

As to `CN(C)CCCNC(=O)[C@@]1(Cc2ccccc2I)c2ccccc2C(=O)N(Cc2ccccc2Cl)[C@H]1c1ccc(CO)cc1`, the z-score was -6.48 in [1]; -7.72 (inactive) in [2]; -8.82 (active) in experiment [3]; -0.233 (inactive) in [5]; -0.0889 (inactive) in [6]; -0.268 (inactive) in [7]. The z-score in experiment [8] is -1.26 (inactive); in experiment [9], -6.59; in experiment [12], -2.21; in experiment [13], -0.316 (inactive); in experiment [14], -0.022 (inactive); in experiment [15], -0.461 (inactive). Moreover, the composite z-score in experiment [4] is -0.205 (inactive); in experiment [10] it was 0.166; in experiment [11], 0.191 (inactive); in the experiment with XIP peptide (Xip251-270) it was 0.774.

In the case of `[N-]=[N+]=Nc1ccccc1[C@@H]1OC(c2ccc(OCCCO)cc2)=N[C@]1(CCS(=O)(=O)c1ccccc1)C(=O)NCc1ccccc1`, the z-score in experiment [1] is -0.287; in experiment [2], 1.18 (inactive); in [3] it was -0.37 (inactive); in experiment [5], 0.727 (inactive); in [6], 1.4 (inactive); in experiment [7], 0.439 (inactive). For the same compound, the z-score was 1.01 (inactive) in [8]; -0.893 in experiment [9]; -2.27 in experiment [12]; -1.05 (inactive) in [13]; -0.228 (inactive) in experiment [14]; -0.184 (inactive) in experiment [15]. Moreover, the composite z-score in experiment [4] is -2.59 (inactive); in [10], 0.125; in [11] it was 1.44 (inactive); in the experiment with XIP peptide (Xip251-270), 0.629.

Consider `Cc1ccc(N2C(=O)c3ccccc3[C@](C)(C(=O)NC(C)C)[C@@H]2c2ccc(CO)cc2)nc1`, for which the z-score in experiment [1] was -0.591; in experiment [2], 0.201 (inactive); in experiment [3], 0.761 (inactive); in experiment [5], 0.599 (inactive); in [6], -0.243 (inactive); in experiment [7], 0.381 (inactive). For the same compound, the z-score in experiment [8] is -0.111 (inactive); in experiment [9], 0.818; in experiment [12], -0.736; in [13], -0.858 (inactive); in [14], 0.0932 (inactive); in experiment [15], 0.205 (inactive). Moreover, the composite z-score in experiment [4] was -3.7 (inactive); in experiment [10], -0.272; in experiment [11], -0.224 (inactive); in the experiment on XIP peptide (Xip251-270), 0.677.

As to `C=CCNC(=O)[C@@H]1[C@H]2C(=O)O[C@H](c3ccccc3)[C@H](c3ccccc3)N2[C@H](c2ccc(O)cc2)[C@@]12C(=O)Nc1ccc(C#CCCO)cc12`, the z-score in [1] is 0.917; in experiment [2], -0.599 (inactive); in experiment [3] it was 0.343 (inactive); in experiment [5], -0.212 (inactive); in [6], -0.769 (inactive); in [7], 0.883 (inactive). Besides, the z-score is -0.582 (inactive) in [8]; 1.32 in experiment [9]; -0.37 in [12]; -5.14 (inactive) in experiment [13]; -0.154 (inactive) in experiment [14]; -0.0542 (inactive) in experiment [15]. Further, the composite z-score in experiment [4] is -0.489 (inactive); in experiment [10], -0.377; in [11], 3.57 (inactive); with XIP peptide (Xip251-270), 0.693.

On to `Cc1cc(C)c(C(O)C2C=CC3C(=O)N(c4ccccc4)C(=O)C3N2Nc2ccc([N+](=O)[O-])cc2)c(C)c1` (centres undefined), for which the z-score in experiment [1] was -0.221; in experiment [2] it was 0.414 (inactive); in experiment [3], -0.237 (inactive); in experiment [5], 1.64 (inactive); in experiment [6], 0.258 (inactive); in experiment [7], -0.777 (inactive). For the same compound, the z-score in [8] was -0.624 (inactive); in [9], 0.0375; in [12], -0.569; in experiment [13] it was -1.86 (inactive); in experiment [14] it was 0.487 (inactive); in experiment [15] it was 0.596 (inactive). The composite z-score was -0.212 (inactive) in experiment [4], 0.0827 in [10], 0.756 (inactive) in experiment [11] and 0.783 in the experiment on XIP peptide (Xip251-270).

Regarding `C/C=C/[C@@H](CCn1cc([C@H](O)c2ccccc2)nn1)[Si](C)(C)c1ccc(OC)cc1`, the z-score is 0.121 in experiment [1]; -1.5 (inactive) in [2]; -0.567 (inactive) in [3]; 0.0002 (inactive) in [5]; 0.72 (inactive) in experiment [6]; 0.508 (inactive) in experiment [7]. Moreover, the z-score in [8] was -0.253 (inactive); in experiment [9], -0.472; in experiment [12], -0.689; in experiment [13], -6.33 (inactive); in experiment [14], 0.546 (inactive); in [15], -0.159 (inactive). For the same compound, the composite z-score in experiment [4] was -0.222 (inactive); in experiment [10] it was -0.0918; in experiment [11], 0.895 (inactive); in the experiment on XIP peptide (Xip251-270), 0.778.
